“And” between values parts separate entries of the source, which are not always exact repeats. Identical values can stand only once. The whole screen tested about 2,300 compounds, of which about 1,100 (48%) were called active.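 The calls were made as follows: active = inhibition above the mean inhibition of all tested sample wells plus 3 SD (cut at about 10% in these data); inactive = the rest.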 So high a share suggests a set chosen from earlier hits. These entries were drawn from the full list.
Biological target: Luciferin 4-monooxygenase (Photinus pyralis) (UniProt P08659)
Sequence (P08659 whole entry, looked up): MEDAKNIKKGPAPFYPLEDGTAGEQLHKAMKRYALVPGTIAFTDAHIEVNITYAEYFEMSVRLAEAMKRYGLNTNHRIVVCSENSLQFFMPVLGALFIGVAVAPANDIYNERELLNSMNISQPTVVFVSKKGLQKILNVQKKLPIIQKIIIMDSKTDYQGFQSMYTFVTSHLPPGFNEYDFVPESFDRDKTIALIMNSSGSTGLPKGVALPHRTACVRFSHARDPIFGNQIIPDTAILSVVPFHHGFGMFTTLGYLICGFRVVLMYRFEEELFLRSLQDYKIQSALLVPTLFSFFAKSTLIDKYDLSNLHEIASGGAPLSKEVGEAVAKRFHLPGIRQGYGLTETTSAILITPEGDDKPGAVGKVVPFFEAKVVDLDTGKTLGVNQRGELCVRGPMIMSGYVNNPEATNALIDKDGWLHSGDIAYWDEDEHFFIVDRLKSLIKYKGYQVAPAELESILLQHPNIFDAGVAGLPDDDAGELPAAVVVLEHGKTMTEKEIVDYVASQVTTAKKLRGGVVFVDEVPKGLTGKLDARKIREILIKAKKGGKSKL
Test: native FLuc enzyme inhibition – biochemical, luminescence, triplicate, artefact control for HSP90 inhibitor project, confirmation (AID 1847);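 also: 0% = DMSO with luciferase and 100% = wells lacking luciferase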
Details: purified native firefly luciferase, at 5.9 µM, hits give high values

Structure (SMILES)	inhibition
COc1cc(CNC2CCCCC2)c(Br)cc1OC1CCCC1	1% (inactive)
Cc1cccc(NC(=O)/C=C/c2ccc3c(c2)OCO3)n1	30.9% (active)
c1ccc(-c2noc(-c3cccs3)n2)nc1	27.4% (active)
CCCCCc1ccc(-c2ccc(C(=O)O)cc2)nc1	57.8% (active)
CC(C)c1nc2ccc(C(=O)O)cc2[nH]1	31.5% (active)
CCOc1ccc(OCc2ccc(C(=O)N(C)c3ccccc3)o2)cc1	-13.3% (inactive)
COc1ccc(-n2nnnc2-c2nc3ccccc3s2)cc1	52.3% (active)
COc1cccc2c(C)c(C(=O)O)[nH]c12	30.6% (active)
CCc1nc(SCC(=O)Nc2ccccc2OC)n[nH]1	0.13% (inactive)
CCCCOCCCNC(=O)c1ccccc1OCC	-6.47% (inactive)
Cc1ccsc1C(=O)OCC(=O)c1cc(C)n(CC2CCCO2)c1C (stereo not given)	85.4% (active)
COCc1cc(=O)[nH]c2cc(NC(=O)C(F)(F)F)c(C)cc12	-7% (inactive)
c1c2c(cc3sc(N4CCCCC4)nc13)OCCO2	80% (active)
CCOc1ccc(OCc2cccc(C(=O)N(CC)CC)c2)cc1	22.5% (active)
Cc1ccc(C(=O)CSc2ccccc2C(=O)O)cc1	-0.87% (inactive)
CCOC(=O)CNC(=O)c1nn(-c2cccc(OC)c2)c(=O)c2ccccc12	-3.73% (inactive)
CN(CCO)c1ccc(/C=N/Nc2nncc3ccccc23)cc1	84.2% (active)
CCOC(=O)N1CCN(Cc2nc3c(c(=O)n(C)c(=O)n3C)n2Cc2ccccc2)CC1	-8.93% (inactive)
CC(OC(=O)c1ccc2noc(-c3ccccc3)c2c1)C(N)=O (stereo not given)	-3.9% (inactive)
COc1ccc(-c2nc(-c3ccccc3)no2)c(OC)c1	81.7% (active)
Cc1ccc(Nc2nc(-c3ccc(O)cc3O)cs2)nc1	-25.8% (inactive)
CC(C)(C)OC(=O)c1c(N)n(CCCN2CCCC2=O)c2nc3ccccc3nc12	-7.33% (inactive)

Structure (SMILES)	inhibition
COc1ccc(/C=N/Nc2ccccc2C(=O)O)cc1	23.4% (active)
Nc1ccc(-c2nnc(-c3ccccc3)o2)cc1	-10.8% (inactive)
COc1cccc(/C=C/c2ccc3ccccc3n2)c1OC(C)=O	-12.7% (inactive)
O=C(CSC(=S)N1CCOCC1)c1ccccc1	34.5% (active)
CCOc1ccc(C2NC(=S)NC3=C2CCc2ccccc23)cc1 (stereo not given)	27.2% (active)
Oc1c(C=Nc2cccc3nsnc23)ccc2ccccc12	-18.8% (inactive)
C=CCN1CCN(C(=O)CCCc2ccccc2)CC1	37.2% (active)
O=c1oc(/C=C/c2ccccc2)nc2ccccc12	-16.5% (inactive)
COc1ccc(CNC(=O)/C(C#N)=C/c2cccc(OC)c2OC)cc1	-0.6% (inactive)
Cc1ccc2nc(/C(C#N)=C\c3ccc(OC(=O)c4cccs4)cc3)[nH]c2c1	-9.37% (inactive)
COC(=O)c1sc(NC(=O)c2ccc(OC)cc2OC)nc1C	56.6% (active)
CCOc1c(Br)cc(/C=C2\C(=O)N(CCC#N)N=C2C)cc1OC	29.9% (active)
COc1ccc(/C=C/c2noc(-c3ccccc3OC(C)=O)n2)cc1	-12.5% (inactive)
COC(=O)c1sc(NC(=O)c2csc3c2CCCC3)nc1C	-24.8% (inactive)
CSCCC(C(=O)NC1=NCCS1)N1C(=O)c2ccccc2C1=O (stereo not given)	-8.47% (inactive)
Cc1nc2ccc(C(=O)O)cc2[nH]1	4.87% (inactive)
Cc1nc2cc(NC(=O)Nc3cccc(F)c3)ccc2n1C	21.4% (active)
c1ccc(-c2ccc3c(c2)NC(C2Nc4cc(-c5ccccc5)ccc4O2)O3)cc1 (stereo not given)	-6.37% (inactive)
Cc1nnc(SCC(=O)N2c3ccccc3C(C)(c3ccc(Cl)cc3)CC2(C)C)s1 (stereo not given)	-1.27% (inactive)
Cc1nc(NC(=O)c2cccc(Cl)c2)sc1-c1csc(Nc2cccc(Cl)c2)n1	-10.7% (inactive)
COc1ccc(Nc2ncnc3ccc(Br)cc23)c(OC)c1	55.5% (active)
COc1ccc(-c2cn3ccc(C)cc3n2)cc1	69.7% (active)

Structure (SMILES)	inhibition
CC(C)CNC(=O)CC(NCC(C)C)C(=O)O (stereo not given)	-6.07% (inactive)
O=C(Nc1nc2ccccc2s1)c1ccc2c(c1)OCO2	56% (active)
Cc1ccc(C(=O)COC(=O)c2cccc(N3C(=O)c4c(C)nc5ccccc5c4C3=O)c2)cc1C	-20.1% (inactive)
CN(C)c1ccc(-n2cccc2/C=N/n2cnnc2)cc1	-11.7% (inactive)
COc1cc(NS(=O)(=O)c2ccc3ccccc3c2)c2ncccc2c1	-7.83% (inactive)
COC(=O)C1[C@H]2SC(C)(C)C(C(=O)OC)N2C(=O)N1Cc1nc2ccccc2s1 (stereo not given in full)	-10.3% (inactive)
O=C(Cn1c[n+](CC(=O)c2ccc([N+](=O)[O-])cc2)cn1)c1ccc([N+](=O)[O-])cc1	-6.5% (inactive) and -8.93% (inactive)
Cc1cccc(C(=O)OC(C)CN2CCN(C)CC2)c1 (stereo not given)	-7.93% (inactive)
Cc1ccc2nc(-c3ccc(Br)cc3)cn2c1	81.5% (active)
Cc1cnc(NC(=O)c2ccccn2)s1	15.6% (active)
O=C(Cc1ccccc1)N1CCN(S(=O)(=O)c2ccc([N+](=O)[O-])cc2)CC1	-3.47% (inactive)
COc1cc(C(=O)NN(CCC#N)C2=NS(=O)(=O)c3ccccc32)cc(OC)c1OC	-6.77% (inactive)
Clc1ccc(-c2cc(-c3ccccn3)on2)c(Cl)c1	81.9% (active)
CCOC(=O)c1nc(C)n(-c2ccc(Cl)cc2Cl)n1	-5.2% (inactive)
CC(C)Nc1ccc(-n2nc3ccccc3[n+]2[O-])cc1	44% (active)
Clc1ccc2nc(CSc3ccccc3)cn2c1	53% (active)
O=C(Nc1ccccc1)c1ccc2c(c1)OCCCO2	32.8% (active)
Cc1sc2nc(CSCC(=O)Nc3c(Cl)cccc3Cl)[nH]c(=O)c2c1C	-10.5% (inactive)
Cc1ccc(-n2c(SCC(=O)Nc3ncc(Cl)cc3Cl)nc3ccccc32)cc1	-5.93% (inactive)
Cc1ccc(Nc2nc(-c3sc(NC(=O)c4ccccc4)nc3C)cs2)cc1	-23.6% (inactive)
COc1ccc(C(=O)/C=C/Nc2ccccn2)cc1	90.9% (active)

Reference: PubChem BioAssay AID1847 (The Scripps Research Institute Molecular Screening Center, 2009)
